Where “and” joins values, the source holds several entries; their conditions need not be identical. Equal entries are not always repeated. Records with an inconclusive call do not appear. Values without a mark were called inactive. Calls of active or inactive are those of the source. Calls come from the whole dose curve; as a rule, active = well fitted inhibition curve with a large enough effect; inconclusive = small, poorly fitted or top-dose-only effect; inactive = flat fitted curve, though single readings scatter.

This passage reports Potency and max response results from PubChem BioAssay (NCATS).

In one test the test system is ICS. Put plainly: qHTS profiling for inhibitors of Plasmodium falciparum proliferation (AID 504749). Note: potency is the fitted concentration of half-maximal effect. Particulars: P. falciparum in erythrocytes, SYBR Green DNA, 72 h; series mostly up to 28.7 µM. An outline of the steps: (§1)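 P. falciparum-infected erythrocytes (0.3% parasitemia, 2.5% hematocrit) incubated with compound 72 h at 37 C, 5% CO2. Parasite DNA detected by SYBR Green after lysis, overnight at room temperature; normalised to 0.29 uM artemisinin and DMSO.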
Background: qHTS replaces the single test concentration by a dilution series.

The next test relates to JCK. The test is described as above. Particulars: P. falciparum in erythrocytes, SYBR Green DNA, 72 h; series mostly up to 28.7 µM. An outline of the steps:
as §1

Another test concerns N140. Described as above. Particulars: P. falciparum in erythrocytes, SYBR Green DNA, 72 h; series mostly up to 28.7 µM. In short, it runs like this:
as §1

The next test concerns P93_24. The test is described as above. Particulars: P. falciparum in erythrocytes, SYBR Green DNA, 72 h; series mostly up to 28.7 µM. In short, it runs like this: as §1
Another test concerns P94_40. The description is as above. Particulars: P. falciparum in erythrocytes, SYBR Green DNA, 72 h; series mostly up to 28.7 µM. An outline of the steps:
as §1

Another test concerns PAD. The test is described as above. Particulars: P. falciparum in erythrocytes, SYBR Green DNA, 72 h; series mostly up to 28.7 µM. An outline of the steps:
as §1

In the next test the test system is PC15. The test is described as above. As to conditions: P. falciparum in erythrocytes, SYBR Green DNA, 72 h; series mostly up to 28.7 µM. An outline of the steps:
as §1

For a further test, the system named is PC26. Described as above. Particulars: P. falciparum in erythrocytes, SYBR Green DNA, 72 h; series mostly up to 28.7 µM. In short, it runs like this:
as §1

A further test relates to PC49. The test is described as above. Particulars: P. falciparum in erythrocytes, SYBR Green DNA, 72 h; series mostly up to 28.7 µM. In short, it runs like this: as §1
Another test concerns SC27B. The description is as above. As to conditions: P. falciparum in erythrocytes, SYBR Green DNA, 72 h; series mostly up to 28.7 µM. An outline of the steps:
as §1

A further test concerns TAB109. The description is as above. Particulars: P. falciparum in erythrocytes, SYBR Green DNA, 72 h; series mostly up to 28.7 µM. In short, it runs like this:
as §1

The subject of another test is TAB113. The test is described as above. As to conditions: P. falciparum in erythrocytes, SYBR Green DNA, 72 h; series mostly up to 28.7 µM. In short, it runs like this:
as §1

Another test relates to TAB165. The test is described as above. Particulars: P. falciparum in erythrocytes, SYBR Green DNA, 72 h; series mostly up to 28.7 µM. An outline of the steps: as §1
The next test has as its system W2. Described as above. Particulars: P. falciparum in erythrocytes, SYBR Green DNA, 72 h; series mostly up to 28.7 µM. An outline of the steps:
as §1

The next test concerns KB-3-1. Put plainly: Cytotoxic Profiling of Annotated Libraries Using Quantitative High-Throughput Screening (AID 1296008). Note: % is set by controls: 0 for no effect and ±100 for the full control effect. As to conditions: Five cell lines viability, CellTiter-Glo ATP luminescence, 48-72 h; max response: hits give low values. In short, it runs like this:
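Cells exposed to compounds for 48 or 72 hr at 37 degrees Celsius. Viability read as ATP-coupled luminescence with CellTiter-Glo after 10 min at room temperature.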
On the technique in general: In ATP-based viability assays light output follows the ATP content of the culture.
Note: nearly all actives have a fitted effect of over 60% in size.

With `NC(=O)Oc1ccc(Cc2ccccc2)cc1`, the Potency entry in the test with ICS, with JCK, with N140, with P93_24, with P94_40 and in the test on PAD was “inactive” each time. For the same compound, the Potency entry with PC15, with PC26, in the test on PC49, with SC27B, with TAB109 and in the test on TAB113 was “inactive” each time. For the same compound, the Potency result with TAB165 and in the test with W2 was “inactive” each time. Also, in the test on KB-3-1, the max response is 11.9%.
Regarding `O=S(=O)(O)CC(S)CS` (configuration not stated), the Potency entry in the test on ICS, with JCK, with N140, in the test on P93_24, in the test on P94_40 and in the test with PAD was “inactive” throughout. The Potency result in the test on PC15, with PC26, in the test on PC49, with SC27B, in the test on TAB109 and in the test on TAB113 was “inactive” in each case. Further, the Potency entry in the test on TAB165 and with W2 was “inactive” throughout. The max response with KB-3-1 was 3.44%.
For the compound `CCCCCCCCCCCCCC(=O)OCC(COP(=O)([O-])OCC[N+](C)(C)C)OC(=O)CCCCCCCCCCCCC` (configuration not stated), the Potency entry in the test on ICS, with JCK, in the test with N140, in the test on P93_24, with P94_40 and in the test on PAD was “inactive” each time. For the same compound, the Potency entry with PC15, in the test on PC26, in the test with PC49, with SC27B, with TAB109 and in the test on TAB113 was “inactive” throughout. Also, the Potency result in the test on TAB165 and in the test with W2 was “inactive” in each case. Besides, the max response with KB-3-1 is 15.8%.
In the case of `CC(C)(COP(=O)(O)OP(=O)(O)OC[C@H]1O[C@@H](n2cnc3c(N)ncnc32)[C@H](O)[C@@H]1OP(=O)(O)O)C(O)C(=O)NCCC(=O)NCCS` (some centres not stated), the Potency result in the test on ICS, in the test with JCK, with N140, with P93_24, in the test with P94_40 and in the test on PAD was “inactive” each time. For the same compound, the Potency result in the test with PC15, with PC26, in the test with PC49, in the test with SC27B, in the test on TAB109 and with TAB113 was “inactive” throughout. Besides, the Potency result in the test with TAB165 and in the test with W2 was “inactive” each time. The max response in the test with KB-3-1 is 7.71%.
As to `c1ccc2ccccc2c1`, the Potency entry in the test on ICS, in the test with JCK, in the test with N140, with P93_24, in the test with P94_40 and with PAD was “inactive” each time. Also, the Potency result in the test with PC15, in the test on PC26, in the test with PC49, in the test with SC27B, in the test with TAB109 and with TAB113 was “inactive” in each case. In addition, the Potency result in the test with TAB165 and in the test with W2 was “inactive” in each case. Also, the max response in the test on KB-3-1 was -0.155%.
`CC(=O)N[C@@H]1C(O[C@H]2O[C@H](C(=O)O)C(O)[C@H](O)[C@H]2O)[C@H](O)[C@@H](CO)O[C@H]1O[C@@H]1C(C(=O)O)O[C@@H](O[C@H]2[C@H](O)[C@@H](CO)OC(O)[C@@H]2NC(C)=O)[C@H](O)[C@H]1O` (some centres not stated): the Potency result with ICS, in the test on JCK, in the test with N140, in the test with P93_24, in the test on P94_40 and in the test with PAD was “inactive” each time. Further, the Potency result in the test on PC15, in the test on PC26, with PC49, with SC27B, with TAB109 and in the test with TAB113 was “inactive” each time. For the same compound, the Potency result in the test with TAB165 and in the test with W2 was “inactive” throughout. Also, in the test on KB-3-1, the max response was -7.66%.
As for `COc1ccc(C(=O)CCC(=O)O)c2ccccc12`, the Potency entry with ICS, in the test with JCK, in the test on N140, in the test with P93_24, in the test with P94_40 and in the test on PAD was “inactive” each time. Moreover, the Potency result with PC15, in the test on PC26, with PC49, with SC27B, with TAB109 and in the test on TAB113 was “inactive” each time. Also, the Potency result with TAB165 and in the test with W2 was “inactive” in each case. The max response with KB-3-1 is -0.566%.
Turning to `CC1C(=O)CC2C3(C)CCC2(C(C)C(=O)O)C(=O)C13` (configuration not stated), the Potency result in the test on ICS, in the test with JCK, in the test on N140, with P93_24, in the test on P94_40 and in the test on PAD was “inactive” throughout. Also, the Potency result with PC15, with PC26, in the test with PC49, in the test with SC27B, in the test on TAB109 and with TAB113 was “inactive” in each case. Also, the Potency result with TAB165 and with W2 was “inactive” each time. In the test on KB-3-1, the max response was 5.4%.
With `Cc1cc(C(=O)NCCc2ccc(S(=O)(=O)NC(=O)NN3CCCCCC3)cc2)no1`, the Potency result in the test with ICS, in the test on JCK, with N140, with P93_24, in the test with P94_40 and with PAD was “inactive” in each case. Also, the Potency result in the test on PC15, in the test on PC49, in the test on SC27B, with TAB109, in the test on TAB113 and in the test on TAB165 was “inactive” each time. The Potency entry in the test with W2 was “inactive”. In the test on KB-3-1, the max response was 8.89%.
Regarding `O=C1NCCN1c1ncc([N+](=O)[O-])s1`, the Potency result in the test with ICS, with JCK, in the test with N140, in the test on P93_24, in the test with P94_40 and in the test on PAD was “inactive” in each case. Besides, the Potency result in the test on PC15, with PC26, with SC27B, in the test on TAB113, in the test on TAB165 and with W2 was “inactive” in each case. Besides, in the test on KB-3-1, the max response is 1.83%.
`OCC1(CO)COC(C(Cl)(Cl)Cl)OC1`: the Potency entry with ICS, in the test on JCK, in the test on N140, in the test with P93_24, in the test on P94_40 and in the test on PAD was “inactive” throughout. For the same compound, the Potency entry with PC15, in the test on PC26, in the test with PC49, with SC27B, in the test on TAB113 and in the test with TAB165 was “inactive” in each case. Also, the Potency result in the test with W2 was “inactive”. In addition, the max response in the test with KB-3-1 was 16.6%.
As for `OCCOCCOCCO`, the Potency entry in the test with ICS, with JCK, in the test with N140, with P93_24, in the test with P94_40 and in the test with PAD was “inactive” throughout. Besides, the Potency entry in the test with PC15, in the test with PC49, with SC27B, in the test on TAB109, with TAB113 and with TAB165 was “inactive” throughout. In addition, the Potency result with W2 was “inactive”. Also, the max response in the test on KB-3-1 is -12.6%.
Turning to `O=C1CCC(c2ccccc2)(C2CCN(Cc3ccccc3)CC2)C(=O)N1` (configuration not stated), the Potency result with ICS, with JCK, with N140, in the test with P93_24, with P94_40 and in the test with PAD was “inactive” in each case. The Potency entry in the test with PC15, with PC26, in the test on PC49, in the test on SC27B, in the test with TAB113 and in the test with TAB165 was “inactive” each time. Besides, the Potency in the test with W2 is 6.75 µM (active). Further, in the test on KB-3-1, the max response was 17.5%.
Consider `O.O.O.O.O.O.O.O=S(=O)([O-])[O-].[Co+2]`, for which the Potency is 5.62 µM (active) with ICS; 12.6 µM (active) with JCK; 12.6 µM (active) with N140; 7.94 µM (active) in the test on PC49; 7.94 µM (active) in the test with SC27B; 7.94 µM (active) in the test with TAB109. Further, the Potency in the test with TAB113 was 6.31 µM (active); in the test with TAB165 it was 10 µM (active); in the test on W2, 5.36 µM (active). Moreover, the Potency result with P93_24, in the test with P94_40, with PAD and in the test with PC15 was “inactive” throughout. Moreover, the max response with KB-3-1 was -0.614%.
`COc1cc2c(cc1OC)[C@@H](Cc1cc(OC)c(OC)c(OC)c1)[N+](C)(CCCOC(=O)CC/C=C/CCC(=O)OCCC[N+]1(C)CCc3cc(OC)c(OC)cc3[C@H]1Cc1cc(OC)c(OC)c(OC)c1)CC2` (some centres not stated): the Potency entry in the test with ICS, in the test with JCK, in the test on N140, in the test on P93_24, with P94_40 and in the test with PAD was “inactive” each time. The Potency entry in the test on PC15, in the test on PC49, with SC27B, in the test on TAB109, in the test on TAB113 and in the test on TAB165 was “inactive” throughout. Further, in the test on W2, the Potency result is “inactive”. In the test on KB-3-1, the max response was -6.45% and -2.94%.
